# Reference: PubChem BioAssay (NCATS)
# Values joined by “and” are separate entries in the source; they are usually repeats but may differ in a detail not shown here. Equal entries are not always repeated. Records with an inconclusive call do not appear. Values without a mark were called inactive. Active and inactive are the calls of the source. The call rests on the fitted dose curve; in most records, active means well fitted cell-killing curve with a large enough effect; inconclusive means small, poorly fitted or top-dose-only effect; inactive means no such curve, though single readings can be large or run the other way.
# Test: qHTS of pediatric cancer cell lines to identify multiple opportunities for drug repurposing: Primary screen for NB-EBc1 cells (AID 1347095)
# Conditions: NB-EBc1 neuroblastoma viability, CellTiter-Glo luminescence, 48 h; series mostly up to 46 µM; activity change, negative = cytotoxic: at the top concentration
# Description: Drug repurposing or repositioning has been offered as a strategy for drug development in oncology programs. This approach has special potential for childhood cancers and other rare or orphan diseases, where the expected return on new drug development has been a disincentive to pharmaceuticals. […] In this project we exploit the poly-pharmacology of drugs to discover new indications via phenotypic screening of a panel of 19 well-characterized cell lines derived from solid tumors seen in children and adolescents. The goal is to identify approved drugs with previously unrecognized anticancer properties that has the potential to reveal new mechanisms and biological processes involved in carcinogenesis or drug resistance. We employed a titration-based paradigm (quantitative high-throughput screening or qHTS), where all compounds were tested at multiple concentrations for their effect on cell viability. Concentration-response curves (CRCs) were derived directly from the primary screen, and both potency and efficacy values were used to identify compounds with robust bioactivity profiles. We screened the NIH Chemical Genomics Center (NCGC) Pharmaceutical Collection (NPC) and Mechanism Interrogation Plate (MIPE) small molecule collections of approved and investigational compounds against these cell lines; and measured metabolically active cells after 48 hours of compound treatment as a proxy for cell viability. […] Assay Submitter: Nathalia J. Martinez, National Center for Advancing Translational Sciences, National Institutes of Health, Rockville, MD, USA; email: natalia.martinez@nih.gov Shen, M et al. Quantitative high-throughput phenotypic screening of pediatric cancer cell lines identifies multiple opportunities for drug repurposing. Oncotarget 2017 Dec 19;9(4):4758-4772. PMID 29435139.
# The cells were obtained from University of North Carolina (UNC), Pediatric Preclinical Testing Program (PPT), and Coriell Institute (CI). qHTS cell viability assay: Cells were assayed in growth media at a density of 500-1,000 cells/well. Five microliters of cells were dispensed into 1,536-well, white, solid-bottom, TC-treated plates (Greiner Bio One) using a multidrop dispenser and incubated at 37 degrees C, 5% CO2, under a humidified atmosphere for 5 hours. Twenty-three nanoliters of compounds and controls (neutral control DMSO or positive control bortezomib at final concentration of 2.3 µM) were subsequently transferred by Kalypsys pintool. For primary screens, the MIPE collection was tested at 11-point dilutions (final concentrations range from 0.78 nM to 46 µM) and the NPC collection at 8-point dilutions (final concentrations range from 0.59 nM to 46 µM). Compounds tested in follow-up screens were assayed at 11-point dilutions. Cells were incubated for 48 hours, followed by addition of 3 µL of CellTiter-Glo (Promega). After a 15 min incubation at room temperature, samples were analyzed for luminescence intensity using a ViewLux High-throughput CCD imager equipped with clear filters.
# Potency means the concentration at half of the fitted maximal effect.
SMILES,Potency,"activity change, negative = cytotoxic"
Clc1ccc(CCC(Cn2ccnc2)Sc2c(Cl)cccc2Cl)cc1 (stereo not given),21.1 µM (active),
CCCN1CCC[C@@H]2Cc3[nH]ncc3C[C@H]21,,2.88%
C=C1CC[C@@]2(O)[C@H]3Cc4ccc(O)c5c4[C@@]2(CCN3CC2CC2)[C@H]1O5,,-1.05%
CC(CCc1ccccc1)NC(C)C(O)c1ccc(O)cc1 (stereo not given),,-7.85%
CCN(CC)C(=O)N[C@@H]1C=C2c3cccc4[nH]cc(c34)C[C@@H]2N(C)C1,,6.09%
C[C@@H]1[C@@H](CC(C[C@H]2O[C@@H]3O[C@]4(C)CC[C@@H]5[C@H](C)CC[C@@H]([C@H]2C)[C@@]35OO4)C[S+](=O)([O-])c2ccc(COC(=O)N(C)C)cc2)O[C@@H]2O[C@]3(C)CC[C@H]4[C@H](C)CC[C@@H]1[C@@]24OO3 (stereo not given in full),0.418 µM (active),
CC[N+](CC)(CC)CC,,19.4%
C=CCN1CC[C@]23c4c5ccc(O)c4O[C@H]2C(=O)CC[C@@]3(O)[C@H]1C5,,16.3%
NN=C(N)N,,21.1%
CN1CCN(C(=O)O[C@H]2c3nccnc3C(=O)N2c2ccc(Cl)cn2)CC1,inactive,
CC(C)=CCOc1c2occc2cc2ccc(=O)oc12,,14.1%
C[C@@H]1O[C@@H](O[C@H]2C[C@@H](O)[C@]3(CO)[C@H]4[C@H](O)C[C@]5(C)[C@@H](C6=CC(=O)OC6)CC[C@]5(O)[C@@H]4CC[C@]3(O)C2)[C@H](O)[C@H](O)[C@H]1O,74.3 nM (active) and 266 nM (active),
CCCC1CCCCN1 (stereo not given),,8.23%
Cc1cccc(C)c1NC1=NCCCS1,,-2.6%
NP(N)(=O)NC(=O)c1ccc(F)cc1,,23.7%
CC[N+]1(C)CCCC(OC(=O)C(O)(c2ccccc2)c2ccccc2)C1 (stereo not given),,1.86%
CNCC(O)c1ccc(O)cc1 (stereo not given),inactive,
NCC(O)c1ccc(O)cc1 (stereo not given),,12.8%
COc1ccc(C(=O)c2c(C)n(CCN3CCOCC3)c3ccccc23)cc1,,28%
N[C@@H]1C[C@H]1c1ccccc1,,21.6%

SMILES,Potency,"activity change, negative = cytotoxic"
COC[C@H]1OC(=O)c2coc3c2[C@@]1(C)C1=C(C3=O)C2CCC(=O)[C@@]2(C)C[C@H]1OC(C)=O (stereo not given in full),0.833 µM (active),
CCCN1CCC[C@@H]2Cc3nc(N)ncc3C[C@H]21,,2.7%
CC(O)(CS(=O)(=O)c1ccc(F)cc1)C(=O)Nc1ccc(C#N)c(C(F)(F)F)c1 (stereo not given),3.32 µM (active),
O=C1NCN(c2ccccc2)C12CCN(CC1COc3ccccc3O1)CC2 (stereo not given),,-8.42%
CCC(=O)C(CC(C)N(C)C)(c1ccccc1)c1ccccc1 (stereo not given),,-9.08% [at 92.7 µM]
NCC(CC(=O)O)c1ccc(Cl)cc1 (stereo not given),,-3.28% [at 0.597 µM]
CCOP(=S)(OCC)Oc1cc(C)nc(C(C)C)n1,,8.57%
O=C1CC[C@@]2(O)[C@H]3Cc4ccc(O)c5c4[C@@]2(CCN3CC2CC2)[C@H]1O5,inactive,
CN(C)CCN(C)CCc1ccc(Cl)c(Cl)c1,,-6.1%
N[C@@H](Cc1ccc(Oc2cc(I)c(O)c(I)c2)c(I)c1)C(=O)O,,9.31%
CCN(C(C)=O)c1cccc(-c2ccnc3c(C#N)cnn23)c1,,-3.44%
Oc1ccccc1-c1ccccc1,,4.51%
C=C(C)[C@H]1Cc2c(ccc3c2O[C@@H]2COc4cc(OC)c(OC)cc4[C@@H]2C3=O)O1,3.35 µM (active) and 2.64 µM (active),
C#CCOC(C(=O)OCCN(C)C)(c1ccccc1)c1ccccc1,,14.8%
CCC(COC(=O)c1cc(OC)c(OC)c(OC)c1)(c1ccccc1)N(C)C (stereo not given),,-2.71%
CC(C)(C)NCC(O)c1cc(Cl)c(N)c(Cl)c1 (stereo not given),,17.4%
Oc1cc(Cl)ccc1Oc1ccc(Cl)cc1Cl,4.95 µM (active),
CC[C@@H](CO)NC(=O)[C@@H]1C=C2c3cccc4[nH]cc(c34)C[C@H]2N(C)C1,,-3.47%
NCC1(CC(=O)O)CCCCC1,inactive,
CC(C)(N)Cc1ccc(Cl)cc1,,9.59%
